From the supplement of paper PMC10338343
± gives the standard deviation.
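Note: 1 nM active piRISC with 0.1 nM target library at 33 °C single turnover.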

What follows are sequences tested on MILI (PIWIL2) piRISC loaded with piRNA #1 (26 nt) (assay: pre-steady-state target cleavage rate (min^-1); guide: piRNA #1 5'p-UGAGGUAGUAGGUUGUAUAGUAUCCA; MIWI and MILI are mouse PIWI proteins and EfPiwi is from a freshwater sponge; tags in brackets are library labels; higher = faster piRNA-guided slicing of the target). Conditions: auxiliary factor: 500 nM mouse GTSF1.
Summary of the method: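 At 33 °C in HEPES–potassium acetate buffer, a transcribed, DNA-blocked target RNA library […] was exposed for 0–8 or 0–960 min to 1 nM active affinity-purified piRISC carrying a single synthetic guide, with or without 500 nM GTSF1 partner protein. Uncleaved targets were sequenced and normalised to depth and to weakly complementary targets. With three trials pooled and k3 capped at 0.0001 min^-1, a burst-and-steady-state fit produced the pre-steady-state cleavage rate.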
GGAGACCAUACUGUACAACCUACUACCUCA was tested, and the “pre-steady-state target cleavage rate” value was 0.079 ± 0.012. With GGAGACCAUACUAUCAACCUACUACCUCA the “pre-steady-state target cleavage rate” value was 0.199 ± 0.022. With GGAGUUGAUACUAUACAACCUACUACCUCA the “pre-steady-state target cleavage rate” value was 0.204 ± 0.012. With GGAGACCAUGCUAUACAACCUACUACCUCA the “pre-steady-state target cleavage rate” value was 0.145 ± 0.023. GGAGAGGAUACUAUACAACCUACUACCUACA was tested, and the “pre-steady-state target cleavage rate” value was 0.133 ± 0.016. GGAGUGGAUACAAUACAACCAACUACCUCA was tested, and the “pre-steady-state target cleavage rate” value was 0.00919 ± 0.0019. In the case of GGAGACCAUACUAUUACAACCUACUACCUCA, the “pre-steady-state target cleavage rate” value is reported as 0.161 ± 0.013. GGAGAGGAUACAAAACAACCUACUACCUCA was tested, and the “pre-steady-state target cleavage rate” value was 0.128 ± 0.013. GGAGUGGAUACUAUACAAGCUUCUACCUCA was tested, and the “pre-steady-state target cleavage rate” value was 0.0391 ± 0.0037. With GGAGAGGAUACUAUUCAUCCUACUACCUCA the “pre-steady-state target cleavage rate” value was 0.273 ± 0.02. With GGAGACCUUAGUAUACAACCUACUACCUGA the “pre-steady-state target cleavage rate” value was 0.0569 ± 0.0097. For GGAGAGGAUACUAUACAACCUCACUACCUCA, the “pre-steady-state target cleavage rate” value was 0.00456 ± 0.0027. For GGAGACCUAACUAUACAAGCUAGUACCUCA, the “pre-steady-state target cleavage rate” value was 0.0871 ± 0.019. With GGAGACGAUACUAUACAACCAUCUACCUCA the “pre-steady-state target cleavage rate” value was 0.00466 ± 0.003. GGAGACCAUACUAUACAACCUUCUACCUCA was tested, and the “pre-steady-state target cleavage rate” value was 0.00761 ± 0.0026. In the case of GGAGACCUAACUAUACAACCUACUACAUCA, the “pre-steady-state target cleavage rate” value is reported as 0.0477 ± 0.014. GGAGAGGAUACUAUACAACCUACUACAUCA was tested, and the “pre-steady-state target cleavage rate” value was 0.0431 ± 0.0077. GGAGACGAUACUAUACAACCUACUACCUGCA was tested, and the “pre-steady-state target cleavage rate” value was 0.203 ± 0.021. GGAGUGCAUAGUAUACAACCUACUACCUCA was tested, and the “pre-steady-state target cleavage rate” value was 0.125 ± 0.011. With GGAGAGGAUACUAUACAAGCUACUUCCUCA the “pre-steady-state target cleavage rate” value was 0.0737 ± 0.013. With GGAGUGCAUACUAUACAACCUACUACGUCA the “pre-steady-state target cleavage rate” value was 0.0632 ± 0.0079. With GGAGACCUUGACUAUACAACCUACUACCUCA the “pre-steady-state target cleavage rate” value was 0.163 ± 0.022. GGAGACGAAACUAUUCAACCUACUACCUCA was tested, and the “pre-steady-state target cleavage rate” value was 0.198 ± 0.021. With GGAGACGAUACUAUACAACGUACAACCUCA the “pre-steady-state target cleavage rate” value was 0.0345 ± 0.0071. For GGAGAGGAUACUUUACAACCUAGUACCUCA, the “pre-steady-state target cleavage rate” value was 0.0146 ± 0.0048. GGAGACCUUACUAUACAACCUACUAGCUCA was tested, and the “pre-steady-state target cleavage rate” value was 0.145 ± 0.02. With “GGAGAGGAUACUAUACAACCUACUACCUCC [g2:g25:cont:t1C]” the “pre-steady-state target cleavage rate” value was 0.146 ± 0.013. With GGAGACGGAUACUAUACAACCUACUACCUCA the “pre-steady-state target cleavage rate” value was 0.234 ± 0.018. GGAGUGGAUACAAUACAAGCUACUACCUCA was tested, and the “pre-steady-state target cleavage rate” value was 0.213 ± 0.015. In the case of GGAGUGGAUACUAUACAACCUACUACCACA, the “pre-steady-state target cleavage rate” value is reported as 0.113 ± 0.0097. For GGAGACCUAUCUAUACAACCUACAACCUCA, the “pre-steady-state target cleavage rate” value was 0.0886 ± 0.013. With GGAGACCUUAUCUAUACAACCUACUACCUCA the “pre-steady-state target cleavage rate” value was 0.115 ± 0.014. With GGAGACGAUACUAUACAACCUACAACCUGA the “pre-steady-state target cleavage rate” value was 0.0121 ± 0.0074. For GGAGACCAUACUAUACAACCUACUUGCUCA, the “pre-steady-state target cleavage rate” value was 0.13 ± 0.032. GGAGAGGAUACUAUAACAACCUACUACCUCA was tested, and the “pre-steady-state target cleavage rate” value was 0.161 ± 0.012. GGAGUGGAAACUUUACAACCUACUACCUCA was tested, and the “pre-steady-state target cleavage rate” value was 0.179 ± 0.02. With GGAGACCAUACUAUCACAACCUACUACCUCA the “pre-steady-state target cleavage rate” value was 0.136 ± 0.019. In the case of GGAGACCUUAGUAUACAACCUACUACCUCA, the “pre-steady-state target cleavage rate” value is reported as 0.0889 ± 0.0097. In the case of GGAGACCAUACUAUACAAGCUACUUCCUCA, the “pre-steady-state target cleavage rate” value is reported as 0.193 ± 0.016. For GGAGACGAUACUAUACAACCUACUACUCA, the “pre-steady-state target cleavage rate” value was 0.125 ± 0.019.
